# Reference: PubChem BioAssay (NCI)
# This is part of a sample that, as a whole, favours compounds with a hit. Of some 79,000 tested, about 15% had one in any assay. Values without a mark were called inactive. Active and inactive are the calls of the source. Cut-off read from the data, not from the text of the source: active = growth inhibition above about 70%; inactive = the rest.
# What was measured:
# [1] = NCI Yeast Anticancer Drug Screen. Data for the wt1 strain (AID 149);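 note: 0% = growth of vehicle-treated wt1 cultures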; conditions: S. cerevisiae wt1 strain (SPY 50644) growth inhibition, active compounds read high
# Method in brief: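 Readout: yeast growth inhibition, normalised to vehicle controls, in the wt1 strain exposed to test compounds.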
# [2] = NCI Yeast Anticancer Drug Screen. Data for the rad50EPP+ strain (AID 151);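 note: 0% = growth of vehicle-treated control cultures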; conditions: S. cerevisiae rad50 mutant strain, active compounds read high
# Method in brief: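 In this screen, rad50EPP+ yeast were exposed to compounds. Growth inhibition was scored against vehicle-treated controls.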
# [3] = NCI Yeast Anticancer Drug Screen. Data for the mgt1 strain (AID 153); conditions: S. cerevisiae mgt1 mutant growth inhibition, active compounds read high
# Method in brief: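 mgt1 strain exposed; growth vs vehicle control recorded as inhibition.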
# [4] = NCI Yeast Anticancer Drug Screen. Data for the rad50 strain (AID 155);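 note: 0% = growth of vehicle-only cultures of the same strain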; conditions: S. cerevisiae rad50 strain growth inhibition, active compounds read high
# Method in brief: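 Compounds were tested on a yeast strain with an engineered DNA damage repair alteration; the reported value is growth inhibition normalised to vehicle treatment.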
# [5] = NCI Yeast Anticancer Drug Screen. Data for the mec2-1 strain (AID 157); conditions: S. cerevisiae mec2-1 strain, active compounds read high
# Method in brief: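 Vehicle-treated cultures served as reference for growth inhibition of compound-exposed mec2-1 yeast.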
# [6] = NCI Yeast Anticancer Drug Screen. Data for the rad14 strain (AID 159);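 note: 0% = growth of vehicle-treated control cultures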; conditions: S. cerevisiae rad14 strain growth inhibition, active compounds read high
# Method in brief: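 Compound-treated yeast with a defined DNA-repair lesion; growth inhibition normalised to vehicle-treated cultures.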
# [7] = NCI Yeast Anticancer Drug Screen. Data for the sgs1 mgt1 strain (AID 161);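 note: 0% = growth of cultures given vehicle only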; conditions: S. cerevisiae sgs1 mgt1 strain, active compounds read high
# Method in brief: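 Genetically altered yeast, compound exposure, growth inhibition relative to vehicle.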
# [8] = NCI Yeast Anticancer Drug Screen. Data for the CLN2oe strain (AID 163);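 note: 0% = growth of vehicle-only control cultures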; conditions: S. cerevisiae CLN2oe strain, active compounds read high
# Method in brief: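 Inhibition relative to vehicle-treated yeast is reported. Cells: strain with genetic alteration in cell-cycle control, grown with compound.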
# [9] = NCI Yeast Anticancer Drug Screen. Data for the cln2 rad14 strain (AID 165);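 note: 0% = growth equal to vehicle treated cultures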; conditions: S. cerevisiae cln2 rad14 strain, active compounds read high
# Method in brief: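 Each compound was tested on cln2 rad14 yeast. Inhibition of growth was calculated against vehicle-exposed controls.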
# [10] = NCI Yeast Anticancer Drug Screen. Data for the bub3 strain (AID 167); conditions: S. cerevisiae bub3 mutant strain, active compounds read high
# Method in brief: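 Growth of a checkpoint-deficient yeast mutant is measured after compound exposure. Values represent inhibition relative to vehicle.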
# [11] = NCI Yeast Anticancer Drug Screen. Data for the wt2 strain (AID 169);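 note: 0% = growth of vehicle-treated yeast cultures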; conditions: S. cerevisiae wt2 strain growth inhibition, active compounds read high
# Method in brief: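 Inhibition of yeast growth was determined after compound treatment, normalised to controls receiving only vehicle.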
# [12] = NCI Yeast Anticancer Drug Screen. Data for the mlh1 strain (AID 171);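 note: 0% = growth of vehicle-treated control cultures of the same strain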; conditions: S. cerevisiae mlh1 strain growth inhibition, active compounds read high
# Method in brief: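 Vehicle-normalised growth inhibition of a repair- or checkpoint-altered yeast strain following compound treatment.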
# [13] = NCI Yeast Anticancer Drug Screen. Data for the sgs1 strain (AID 173);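 note: 0% = growth of vehicle-only control cultures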; conditions: S. cerevisiae sgs1 mutant, active compounds read high
# Method in brief: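 Screen format: yeast with repair or checkpoint alterations, compound exposure, growth read relative to vehicle.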
# [14] = NCI Yeast Anticancer Drug Screen. Data for the mlh1 rad18 strain (AID 175); conditions: S. cerevisiae mlh1 rad18 strain growth inhibition, active compounds read high
# Method in brief: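 Vehicle-treated cultures served as the reference for growth inhibition in a yeast strain carrying DNA damage repair alterations exposed to each compound.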
# [15] = NCI Yeast Anticancer Drug Screen. Data for the rad52 strain (AID 147);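 note: 0% = growth of vehicle-treated control cultures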; conditions: S. cerevisiae rad52 mutant growth inhibition, active compounds read high
# Method in brief: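 Vehicle-treated cultures served as the reference for growth inhibition of compound-exposed yeast bearing a DNA repair mutation.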
# [16] = NCI Yeast Anticancer Drug Screen. Data for the rad18 strain (AID 177); conditions: S. cerevisiae rad18 mutant growth inhibition, active compounds read high
# Method in brief: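 Test articles were incubated with altered yeast defective in DNA damage repair. Results are given as inhibition of growth versus vehicle.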
# [17] = at 5.0 µM (retest, dose inferred, filed as 0.5)
# [18] = at 50.0 µM (retest, dose inferred, filed as 5.0)
compound,measurement,setting,value
O=[N+]([O-])c1cccc2nc3ccccc3c(NCCC[N+]3([O-])CCOCC3)c12,growth inhibition,[1]; at 1.2 µM,-78%
same,growth inhibition,[1]; at 3.7 µM,5%
same,growth inhibition,[1]; at 11.0 µM,16%
same,growth inhibition,[1]; at 33.0 µM,47%
same,growth inhibition,[1]; at 100.0 µM,87% (active)
same,growth inhibition,[2]; at 1.2 µM,6%
same,growth inhibition,[2]; at 3.7 µM,19%
same,growth inhibition,[2]; at 11.0 µM,42%
same,growth inhibition,[2]; at 33.0 µM,79% (active)
same,growth inhibition,[2]; at 100.0 µM,92% (active)
same,growth inhibition,[3]; at 1.2 µM,1%
same,growth inhibition,[3]; at 3.7 µM,5%
same,growth inhibition,[3]; at 11.0 µM,17%
same,growth inhibition,[3]; at 33.0 µM,55%
same,growth inhibition,[3]; at 100.0 µM,85% (active)
same,growth inhibition,[4]; at 1.2 µM,37%
same,growth inhibition,[4]; at 3.7 µM,65%
same,growth inhibition,[4]; [17],37%
same,growth inhibition,[4]; at 11.0 µM,88% (active)
same,growth inhibition,[4]; at 33.0 µM,94% (active)
same,growth inhibition,[4]; [18],92% (active)
same,growth inhibition,[4]; at 50.0 µM,83.4% (active)
same,growth inhibition,[4]; at 100.0 µM,95% (active)
same,growth inhibition,[5]; at 1.2 µM,7%
same,growth inhibition,[5]; at 3.7 µM,41%
same,growth inhibition,[5]; [17],9%
same,growth inhibition,[5]; at 11.0 µM,89% (active)
same,growth inhibition,[5]; at 33.0 µM,97% (active)
same,growth inhibition,[5]; [18],98% (active)
same,growth inhibition,[5]; at 50.0 µM,82.8% (active)
same,growth inhibition,[5]; at 100.0 µM,97% (active)
same,growth inhibition,[6]; at 1.2 µM,38%
same,growth inhibition,[6]; at 3.7 µM,87% (active)
same,growth inhibition,[6]; at 11.0 µM,96% (active)
same,growth inhibition,[6]; at 33.0 µM,98% (active)
same,growth inhibition,[6]; at 100.0 µM,97% (active)
same,growth inhibition,[7]; [17],73% (active)
same,growth inhibition,[7]; [18],93% (active)
same,growth inhibition,[7]; at 50.0 µM,79.6% (active)
same,growth inhibition,[8]; at 1.2 µM,-15%
same,growth inhibition,[8]; at 3.7 µM,-13%
same,growth inhibition,[8]; at 11.0 µM,10%
same,growth inhibition,[8]; at 33.0 µM,55%
same,growth inhibition,[8]; at 100.0 µM,91% (active)
same,growth inhibition,[9]; [17],86% (active)
same,growth inhibition,[9]; [18],98% (active)
same,growth inhibition,[9]; at 50.0 µM,94.6% (active)
same,growth inhibition,[10]; at 1.2 µM,-9%
same,growth inhibition,[10]; at 3.7 µM,-13%
same,growth inhibition,[10]; [17],-6%
same,growth inhibition,[10]; at 11.0 µM,-9%
same,growth inhibition,[10]; at 33.0 µM,14%
same,growth inhibition,[10]; [18],75% (active)
same,growth inhibition,[10]; at 50.0 µM,34.4%
same,growth inhibition,[10]; at 100.0 µM,84% (active)
same,growth inhibition,[11]; at 1.2 µM,-3%
same,growth inhibition,[11]; at 3.7 µM,-1%
same,growth inhibition,[11]; at 11.0 µM,3%
same,growth inhibition,[11]; at 33.0 µM,34%
same,growth inhibition,[11]; at 100.0 µM,93% (active)
same,growth inhibition,[12]; at 1.2 µM,1%
same,growth inhibition,[12]; at 3.7 µM,5%
same,growth inhibition,[12]; at 11.0 µM,21%
same,growth inhibition,[12]; at 33.0 µM,62%
same,growth inhibition,[12]; at 100.0 µM,92% (active)
same,growth inhibition,[13]; at 1.2 µM,63%
same,growth inhibition,[13]; at 3.7 µM,79% (active)
same,growth inhibition,[13]; at 11.0 µM,85% (active)
same,growth inhibition,[13]; at 33.0 µM,89% (active)
same,growth inhibition,[13]; at 100.0 µM,93% (active)
same,growth inhibition,[14]; [17],71% (active)
same,growth inhibition,[14]; [18],98% (active)
same,growth inhibition,[14]; at 50.0 µM,94.5% (active)
COc1ccc2c(C)cc(N/N=C/c3sccc3C)nc2c1,growth inhibition,[15]; at 1.2 µM,-31%
same,growth inhibition,[15]; at 3.7 µM,-45%
same,growth inhibition,[15]; at 11.0 µM,-35%
same,growth inhibition,[15]; at 33.0 µM,29%
same,growth inhibition,[15]; at 100.0 µM,18%
same,growth inhibition,[1]; at 1.2 µM,-30%
same,growth inhibition,[1]; at 3.7 µM,-32%
same,growth inhibition,[1]; at 11.0 µM,-15%
same,growth inhibition,[1]; at 33.0 µM,63%
same,growth inhibition,[1]; at 100.0 µM,66%
same,growth inhibition,[2]; at 1.2 µM,-11%
same,growth inhibition,[2]; at 3.7 µM,-10%
same,growth inhibition,[2]; at 11.0 µM,-4%
same,growth inhibition,[2]; at 33.0 µM,24%
same,growth inhibition,[2]; at 100.0 µM,21%
same,growth inhibition,[4]; at 1.2 µM,-15%
same,growth inhibition,[4]; at 3.7 µM,-25%
same,growth inhibition,[4]; [17],22%
same,growth inhibition,[4]; at 11.0 µM,23%
same,growth inhibition,[4]; at 33.0 µM,80% (active)
same,growth inhibition,[4]; [18],92% (active)
same,growth inhibition,[4]; at 50.0 µM,68.5%
same,growth inhibition,[4]; at 100.0 µM,73% (active)
same,growth inhibition,[5]; at 1.2 µM,-22%
same,growth inhibition,[5]; at 3.7 µM,-28%
same,growth inhibition,[5]; [17],12%
same,growth inhibition,[5]; at 11.0 µM,-8%
same,growth inhibition,[5]; at 33.0 µM,57%
same,growth inhibition,[5]; [18],92% (active)
same,growth inhibition,[5]; at 50.0 µM,50%
same,growth inhibition,[5]; at 100.0 µM,46%
same,growth inhibition,[6]; at 1.2 µM,-53%
same,growth inhibition,[6]; at 3.7 µM,-27%
same,growth inhibition,[6]; at 11.0 µM,-10%
same,growth inhibition,[6]; at 33.0 µM,35%
same,growth inhibition,[6]; at 100.0 µM,31%
same,growth inhibition,[7]; [17],19%
same,growth inhibition,[7]; [18],8%
same,growth inhibition,[7]; at 50.0 µM,80.3% (active)
same,growth inhibition,[8]; at 1.2 µM,-6%
same,growth inhibition,[8]; at 3.7 µM,-9%
same,growth inhibition,[8]; at 11.0 µM,0%
same,growth inhibition,[8]; at 33.0 µM,65%
same,growth inhibition,[8]; at 100.0 µM,56%
same,growth inhibition,[9]; [17],4%
same,growth inhibition,[9]; [18],-26%
same,growth inhibition,[9]; at 50.0 µM,45.8%
same,growth inhibition,[10]; at 1.2 µM,-11%
same,growth inhibition,[10]; at 3.7 µM,10%
same,growth inhibition,[10]; [17],13%
same,growth inhibition,[10]; at 11.0 µM,-7%
same,growth inhibition,[10]; at 33.0 µM,88% (active)
same,growth inhibition,[10]; [18],-26%
same,growth inhibition,[10]; at 50.0 µM,45.1%
same,growth inhibition,[10]; at 100.0 µM,82% (active)
same,growth inhibition,[11]; at 1.2 µM,13%
same,growth inhibition,[11]; at 3.7 µM,-6%
same,growth inhibition,[11]; at 11.0 µM,24%
same,growth inhibition,[11]; at 33.0 µM,78% (active)
same,growth inhibition,[11]; at 100.0 µM,73% (active)
same,growth inhibition,[13]; at 1.2 µM,-34%
same,growth inhibition,[13]; at 3.7 µM,-37%
same,growth inhibition,[13]; at 11.0 µM,14%
same,growth inhibition,[13]; at 33.0 µM,88% (active)
same,growth inhibition,[13]; at 100.0 µM,78% (active)
same,growth inhibition,[14]; [17],27%
same,growth inhibition,[14]; [18],94% (active)
same,growth inhibition,[14]; at 50.0 µM,76.3% (active)
same,growth inhibition,[16]; at 1.2 µM,3%
same,growth inhibition,[16]; at 3.7 µM,-4%
same,growth inhibition,[16]; at 11.0 µM,6%
same,growth inhibition,[16]; at 33.0 µM,85% (active)
same,growth inhibition,[16]; at 100.0 µM,70% (active)
